The record followed here is ChEMBL document CHEMBL3988442, “University of Dundee, Small-Polar-MMV Screening Library” (2021).

The campaign covered roughly 48,000 compounds. About 13,000 (27%) showed an effect of 50% or more. The list shows a part of the results.

In the experiment the test system is Wolbachia pipientis. In words: Anti-Wolbachia Cell-Based Screen. The experiment is classed as functional. On the set-up: scale not given: in the data most compounds retested in dose-response had high values. The note with it: 5 µM.
`Cc1cnn(CCNCC(=O)Nc2ccc(Br)cn2)c1`: the “Percent Effect” value is -4.986%.

As for `CN(C)C(C(=O)NC1(CO)CCCC1)c1ccc(F)cc1` (stereo unspecified), the “Percent Effect” value was determined as -4.7%.

Regarding `CCn1c(C2CCN(C(=O)c3ccc4cc[nH]c4c3)CC2)n[nH]c1=O`, the “Percent Effect” value is 3.076%.

`Cc1cnn(CC2CN(Cc3csc(C4CCCC4)n3)CCO2)c1` (stereo unspecified): the “Percent Effect” value came out at 109.2%.

On to `CS(=O)(=O)NCc1noc2c1CN(C(=O)C1CCC1)CC2`, for which the “Percent Effect” value is given as 102.9%.

As for `COCCN1CCCC12CCN(Cc1cncn1C)CC2.O=C(O)C(F)(F)F.O=C(O)C(F)(F)F`, the “Percent Effect” value is reported as -4.301%.

In the case of `CCN1CCN(CC(=O)N2CCOC(Cc3ccc(OC)cc3)C2)CC1` (stereo unspecified), the “Percent Effect” value was -7.63%.

With `O=C1CN(Cc2cn(CC3CCN(C4CCSCC4)CC3)nn2)CCN1`, the “Percent Effect” value is reported as -10.54%.

For `COc1ccccc1OCCCN1C(=O)CCNC1=O`, the “Percent Effect” value worked out at 100.1999%.

For the compound `O=C(CC(F)(F)F)Nc1cc(F)ccc1OCC1CCCO1` (stereo unspecified), the “Percent Effect” value is 91.81%.

Consider `CCCSc1ccccc1NC(=O)N1CCN(C(=O)c2ccc[nH]2)CC1`, for which the “Percent Effect” value turned out to be -3.563%.

With `COCC1CCCN(CCCc2cccc(OC)c2)C1` (stereo unspecified), the “Percent Effect” value is 6.457%.

In the case of `O=C(c1ccncc1)N1CCC(Cc2cnc3[nH]ccc3c2)CC1`, the “Percent Effect” value was 127.1%.

Take `CCn1cc(C(=O)N2CCOC(c3nc(-c4cccs4)no3)C2)cn1` (stereo unspecified): the “Percent Effect” value is 116.8%.

For the compound `CC(C)(C)n1nc(C(=O)NCC2(C(N)=O)CCOCC2)cc1C1CC1`, the “Percent Effect” value is reported as 8.942%.

On to `O=C(C1CC1)N1C[C@H]2CCCN(S(=O)(=O)c3cccc(F)c3)[C@H]2C1`, for which the “Percent Effect” value was determined as 149%.

With `Cc1nc2c(c(NCC(O)C(F)(F)F)n1)CCNCC2` (stereo unspecified), the “Percent Effect” value was -4.402%.

Regarding `Cc1ncc2c(n1)CN(Cc1nnc(-c3occc3C)o1)CC2`, the “Percent Effect” value was 2.201%.

For the compound `O=S(=O)(NCCNc1ccc(-n2cccn2)nn1)c1ccccc1`, the “Percent Effect” value was determined as -3.314%.

As for `CCOCCn1nc(C)cc1C(=O)N1CCCC[C@H](N(C)C)C1`, the “Percent Effect” value is -3.082%.

Take `NC(=O)Nc1cccc(CNC(=O)CCCc2ccccc2)c1`: the “Percent Effect” value is on record as 3.307%.

On to `COC[C@@]12CCO[C@@H]1CCN(Cc1ccccc1OC)C2.O=C(O)C(F)(F)F`, for which the “Percent Effect” value is given as -18.26%.

Regarding `CNC(=O)C1CCN(CC(=O)Nc2cc(C(C)C)no2)CC1`, the “Percent Effect” value was 108.1%.

For the compound `CCc1noc(-c2cccc(C(=O)O)c2)n1`, the “Percent Effect” value came out at 137.4%.

`CC(C)NC(=O)c1cccc(Oc2ccc3nncn3n2)c1`: the “Percent Effect” value is 131.1%.

With `O[C@H]1CN(c2nc(-c3ccccc3)no2)C[C@@H]1N1CCOCC1`, the “Percent Effect” value is 10.35%.

As to `CN1CCN(C(=O)NCCNc2ncccn2)Cc2ccccc21`, the “Percent Effect” value was 4.872%.

As to `Cc1nnc(SC2CCN(c3sccc3C#N)C2=O)s1` (stereo unspecified), the “Percent Effect” value came out at 109.2%.

`CCOCC1CN(C(=O)c2ccoc2)Cc2nn(C)cc21` (stereo unspecified): the “Percent Effect” value was -3.903%.

As to `O=C(C1CCCOC1)N(CC(F)F)c1cccc(Cl)c1` (stereo unspecified), the “Percent Effect” value is -10.1%.

As to `COc1cc(/C=C/c2ncc(C(=O)O)s2)cc(OC)c1`, the “Percent Effect” value is 4.44%.

In the case of `COc1ccc(C(=O)NS(=O)(=O)c2cncc(Br)c2)cc1OC`, the “Percent Effect” value is given as -20.98%.

In the case of `CN(C)C(=O)c1nc(CN2CC(c3ccccc3)CC2=O)no1` (stereo unspecified), the “Percent Effect” value was 7.307%.

For `CCN(Cc1ccc2c(c1)OCO2)C(=O)NCc1nc(C)cs1`, the “Percent Effect” value worked out at -7.212%.

Turning to `CCN(C(=O)c1nc2c(s1)CCCN2Cc1ccccc1)C(C)C`, the “Percent Effect” value was -4.382%.

On to `CC(NC(=O)Nc1ccc(F)c(F)c1)c1nc[nH]n1` (stereo unspecified), for which the “Percent Effect” value is -17.28%.

With `Cc1nc(C)c(CN2CCOC[C@H](Oc3ccccc3)C2)s1`, the “Percent Effect” value is given as -8.964%.

Consider `CCN1CCC(NC(=O)N(C)Cc2csc3ccccc23)CC1`, for which the “Percent Effect” value was 1.913%.

Take `CC(C)CCN1CCCC12Cc1ccccc1CNC2=O` (stereo unspecified): the “Percent Effect” value came out at 106.1%.

On to `Cc1ccc(CC(NC(=O)CCS(C)(=O)=O)c2ccccn2)cc1` (stereo unspecified), for which the “Percent Effect” value is -19.62%.

Take `CS(=O)(=O)NCC1CCCCN1C(=O)c1ccsc1` (stereo unspecified): the “Percent Effect” value is -1.868%.

`O=C1N[C@@H]2CCN(C(=O)C3CCCC3)[C@@H]2C(=O)N1c1ccc(F)cc1`: the “Percent Effect” value is given as -1.999%.

Take `Cc1cc(C)c(Cn2cncn2)cc1CN1CCC(CN)C1` (stereo unspecified): the “Percent Effect” value is reported as -0.9295%.

Take `CCC(C)CS(=O)(=O)NC(=O)C1CCC1` (stereo unspecified): the “Percent Effect” value came to 4.874%.

On to `COc1c(C)cc(C(C(=O)O)N(C)Cc2ccn[nH]2)cc1C` (stereo unspecified), for which the “Percent Effect” value was -0.04634%.

Regarding `CCn1cnnc1CNC(=O)N(C)Cc1ccccc1OC`, the “Percent Effect” value is given as -13.71%.

Take `Cn1cccc1-c1nnc(C2(c3ccc4c(c3)OCO4)CCOCC2)o1`: the “Percent Effect” value is on record as -12.47%.

With `CCOc1ccc(C#N)cc1NC(=O)N1CCC(N2CCCC2)C1` (stereo unspecified), the “Percent Effect” value is given as -9.106%.

Regarding `Cc1cncc(C(=O)N2CCNCC2C(=O)Nc2ccc(C)nc2)c1` (stereo unspecified), the “Percent Effect” value was 4.535%.

With `O=C(O)c1c(-c2ccncc2)ncc2c1CCN(Cc1ccco1)C2`, the “Percent Effect” value is given as 103.7%.

As for `Cc1[nH]ncc1CCCNC(=O)N1CCC(C(N)=O)CC1`, the “Percent Effect” value is on record as -4.643%.

For `Cn1c(NC(=O)CNC(=O)C2CC2)nc2cc(Cl)ccc21`, the “Percent Effect” value amounted to -0.3531%.

Take `CC(=O)N1CCN(Cn2nc(-c3ccc(F)cc3)oc2=O)CC1`: the “Percent Effect” value was determined as 6.471%.

For `CSCC(=O)Nc1ncn(Cc2cccc(Br)c2)n1`, the “Percent Effect” value is 13.99%.

Consider `CN(Cc1ccc(-n2cccn2)cc1)Cc1ncc[nH]1`, for which the “Percent Effect” value was -13.82%.

Take `O=C(CCc1cc2n(n1)CCCN(C(=O)c1ccncc1)C2)NC1CC1`: the “Percent Effect” value turned out to be 139.8%.

On to `CN1CCC(NC(=O)Nc2ccc(F)c(Br)c2)C1=O` (stereo unspecified), for which the “Percent Effect” value was -1.465%.

With `COc1cccc(C(=O)NCC(c2cccn2C)N2CCCC2)c1OC` (stereo unspecified), the “Percent Effect” value is 106.1%.

`CCC(CN1CCN(C)CC1)NC(=O)C1(c2cccc(F)c2)CC1.O=C(O)CC(O)(CC(=O)O)C(=O)O` (stereo unspecified): the “Percent Effect” value was 126%.

For `COc1cc(CNCCC(N)=O)c2c(c1)CC(C)O2` (stereo unspecified), the “Percent Effect” value was 0.4704%.

Regarding `O=C(c1ccc(F)cc1F)N1C[C@H]2CC[C@@H]1CN(Cc1ccccc1)C2`, the “Percent Effect” value was -4.594%.

Consider `Cc1ccc(CNC(=O)Cc2c(C)nc3c(c2C)c(=O)[nH]n3C)cc1`, for which the “Percent Effect” value was 114.9%.

With `Cc1cnc(CNc2ccccc2CN(C)C(=O)c2cccs2)o1`, the “Percent Effect” value is 6.302%.

In the case of `CC(C)N(CC(N)=O)Cc1cccc(Br)c1`, the “Percent Effect” value was -7.902%.

For `Cc1cc(NCc2csc(-c3ccco3)n2)ccc1C(N)=O`, the “Percent Effect” value is on record as -17.43%.

Turning to `CC(Sc1nncn1C)C(=O)NCCCOc1ccc(F)cc1` (stereo unspecified), the “Percent Effect” value is 7.065%.

With `CCC(C)CN1CCC(n2cc(C3CCCCC3)nn2)CC1` (stereo unspecified), the “Percent Effect” value is listed as -12.86%.

For the compound `COCCN1CCCC(c2nc3c([nH]2)CC(C)(C)CNC3=O)C1` (stereo unspecified), the “Percent Effect” value is -7.15%.

In the case of `Cc1cc(NC(=O)CCN2CCn3c(nnc3C3CC3)C2)no1`, the “Percent Effect” value is on record as -0.2298%.

As for `COc1cc(NC(=O)c2cccc(N(C)C)c2)cc(OC)c1`, the “Percent Effect” value was 6.421%.

On to `Cc1nc(NC(C)C)nc2c1CN(Cc1nccn1C)CC2`, for which the “Percent Effect” value is reported as 3.247%.

Consider `Cc1ccnc(NC(=O)c2cncc(C3CCNCC3)n2)c1`, for which the “Percent Effect” value is listed as 117.9%.

For the compound `O=c1c2ccccc2nc2n1CCN(Cc1cccs1)CC2`, the “Percent Effect” value was -4.199%.

Turning to `O=C(c1cccs1)N1CCC2(CC1)CCN(S(=O)(=O)C1CC1)CC2`, the “Percent Effect” value worked out at 97.11%.

As for `COCC(=O)N1Cc2nccn2CC(CN(C)Cc2cccnc2)C1` (stereo unspecified), the “Percent Effect” value is given as 3.316%.

`Cc1noc2nc(C3CCCN(Cc4ccncc4)C3)cc(C(F)F)c12` (stereo unspecified): the “Percent Effect” value is 102.2%.

With `Fc1ccc(CN2CCCn3nnc(COCC4CC4)c3C2)cc1.O=C(O)C(F)(F)F`, the “Percent Effect” value is given as -22.46%.

`CN(CCCOc1ccccc1)S(=O)(=O)N1CCOCC1`: the “Percent Effect” value worked out at 2.231%.

With `CCS(=O)(=O)N1CCc2nc(C3CCN(C(=O)C4CC4)C3)nc(O)c2C1` (stereo unspecified), the “Percent Effect” value was determined as 88.69%.

Regarding `O=C(c1ccco1)N1C(CO)[C@]2(O)CC[C@H]1CC2` (stereo partly specified), the “Percent Effect” value came to 85.33%.

Turning to `O[C@@H]1C[C@@H](c2nc(-c3ccccc3)no2)N(Cc2ccncc2)C1`, the “Percent Effect” value is listed as -6.257%.

Turning to `CCc1noc(CNc2ccc(CC(=O)N3CCSCC3)cc2)n1`, the “Percent Effect” value is given as 21.21%.

`CCc1cn[nH]c1C1CCN(C(=O)c2cccc(O)c2C)CC1`: the “Percent Effect” value is -3.715%.

For the compound `Cc1c[nH]c(C2CN(Cc3ccccc3C(=O)O)CCO2)n1` (stereo unspecified), the “Percent Effect” value is listed as 102.8%.

As to `CCC(=O)N1CCC(NC2CCSCC2)C1` (stereo unspecified), the “Percent Effect” value was determined as -15.97%.

As for `CS(=O)(=O)N1CC2(CCN(CC3CCCCC3)C2)Cc2ccccc21` (stereo unspecified), the “Percent Effect” value is 112.5%.

Consider `O=C(CN1CC(n2cccn2)C1)NCC1(c2ccccc2)CCC1`, for which the “Percent Effect” value is recorded as 14.59%.

For `Cc1noc(C)c1CN1CCC(N(C)Cc2nnc(C3CC3)n2C)C1` (stereo unspecified), the “Percent Effect” value is given as 103.9%.

Take `CCn1nc2c(cc1=O)CN(CC1CCCCO1)CC2` (stereo unspecified): the “Percent Effect” value is reported as -5.782%.

Take `CCc1cnc(N)nc1NCCc1ccc(OC)cc1OC`: the “Percent Effect” value is reported as -3.798%.

Consider `Cc1nc(CN(Cc2ccccc2)C2CCS(=O)(=O)C2)oc1C` (stereo unspecified), for which the “Percent Effect” value is on record as 1.056%.
